Sm TGR block: blocks Schistosoma mansoni thioredoxin glutathione reductase | actives 3% (n = 360,000) | Q962Y6 | purified TGR, DTNB reduction, TNB absorbance 405 nm | AID 485364 | Potency, µM (highest dose often 114 µM), usual class: inhibitors; note: nearly all actives have a fitted effect of over 60% in size
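TGR 20 nM + NADPH 100 uM (dispensed conc.), cpd preinc 15 min RT; start with NADPH (500 uM addition) then DTNB (15 mM addition). Kinetic TNB absorbance, 405 nm filter. Four-parameter Hill fit across titration.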
FMDV antiviral: foot and mouth disease virus antiviral activity | FMDV antiviral cell-based qHTS | Potency, µM (doses to about 57.9 µM), most hits filed as inhibitors | actives 1.2% (n = 410,000) | AID 1159524; calls by dose curve; tested in HEK293T cells; note: read-out not given here; nearly all actives have a fitted effect of over 45% in size
VACV mCherry inh: inhibitors of vaccinia virus infection (mCherry reporter signal); Vaccinia virus mCherry reporter infection, fluorescence; Potency, µM (series often up to 36.5 µM), usual class: inhibitors; actives 0.63% (n = 310,000); AID 720579; calls by dose curve; tested in A549 cells; note: nearly all actives have a fitted effect of over 35% in size
HCMV antiviral: blocks human cytomegalovirus replication. HFF cells, HCMV-luciferase reporter, 72 h; active compounds read low. activity change, negative = inhibition, % at 57.5 µM. actives 4.5% (n = 410,000); in the data active = activity change below about -60%; inconclusive = no clear call, values can overlap the other calls; inactive = above about -39%
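Two-dose cell screen: HFF monolayers treated with compounds and infected with luciferase-expressing HCMV at 1 PFU/cell, 72 h at 37C, then lysed for luciferase measurement.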
HCV inhibitor: inhibitors of hepatitis C virus infection; AID 651820; Huh7.5.1 HCVcc-Cre infection, luciferase reporter, 44 h; actives 3.4% (n = 340,000); Potency, µM (top dose mostly 41.8 µM), most hits filed as inhibitors
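Infectious HCV cell culture screen: compound-treated cells (1,000/well, pre-plated 4 h) are infected with HCVcc-Cre at roughly 0.5 moi and grown 44 h. Infection is quantified by luciferase signal after 15 min substrate incubation at room temperature.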
VACV Venus inh: vaccinia inhibition (Venus reporter); Vaccinia virus Venus reporter expression, fluorescence; Potency, µM (top dose mostly 36.5 µM), actives largely listed as inhibitors; actives 0.46% (n = 330,000); AID 720580; calls by dose curve; tested in A549 cells; note: nearly all actives have a fitted effect of over 30% in size
Numbers stand for hits; [ ] = dose if it differs, or a comment. Rows were chosen to be rich in hits. Some 9.3% of all compounds tested hit in one or more screens of this group. Unless noted, calls come from the whole dose curve; as a rule, active = well fitted curve in the direction sought with a large enough effect; inconclusive = small, poorly fitted or top-dose-only effect, or another doubt; inactive = no such curve, though single readings can be large; an effect the other way counts as inactive or inconclusive.

Results for NC(N)=N/N=C/c1ccc(OS(=O)(=O)c2ccccc2)cc1 ?
Sm TGR block: inactive; FMDV antiviral: inactive; HCMV antiviral: -82; HCV inhibitor: inconclusive

How did CCC(=O)Nc1ccc(C(=O)NNC(=O)COc2cc(C)ccc2C)cc1 do in these assays?
Sm TGR block: inactive; FMDV antiviral: inactive; VACV mCherry inh: inactive; HCMV antiviral: inactive; HCV inhibitor: inactive; VACV Venus inh: inactive

Results for Cc1ccc(C2C=C(c3ccccc3)Nc3nc(NS(=O)(=O)c4ccc(C)cc4)nn32)cc1 (stereo not drawn) ?
Sm TGR block: inactive; FMDV antiviral: inactive; VACV mCherry inh: inactive; HCMV antiviral: inactive; VACV Venus inh: inactive

What do the screens show for `CNC(=S)NNC(=O)c1ccccc1Br`?
Sm TGR block: inactive; FMDV antiviral: inactive; VACV mCherry inh: inactive; HCMV antiviral: inactive; HCV inhibitor: inactive; VACV Venus inh: inactive

Results for Oc1[nH]c2c(Cl)cc(Cl)cc2c1N=NC(=S)NCC1CCCO1 (stereo not drawn) ?
Sm TGR block: inactive; FMDV antiviral: 25.1µM; VACV mCherry inh: inactive; HCMV antiviral: -68.1; HCV inhibitor: inconclusive; VACV Venus inh: inactive

Results for Cn1c(SCC(=O)N2CCN(c3cccc(Cl)c3)CC2)nnc1-c1ccncc1 ?
Sm TGR block: inactive; FMDV antiviral: inconclusive; HCMV antiviral: -67; HCV inhibitor: inconclusive

What do the screens show for `CCN(CC)CC(O)c1cccn1-c1ccc(CNC(=O)NC(C)C)cc1` (stereo not drawn)?
Sm TGR block: inactive; FMDV antiviral: inactive; HCMV antiviral: -65.9; HCV inhibitor: inactive

Results for CCN(Cc1ccccc1)C(=O)CSc1nncn1C ?
Sm TGR block: inactive; FMDV antiviral: inactive; VACV mCherry inh: inactive; HCMV antiviral: inactive; HCV inhibitor: inactive; VACV Venus inh: inactive

How did O=C(O)c1cc(-c2cc3ccccc3o2)nn1-c1ccccc1 do in these assays?
Sm TGR block: inactive; FMDV antiviral: inactive; VACV mCherry inh: inactive; HCMV antiviral: inactive; HCV inhibitor: inactive; VACV Venus inh: inactive

Results for CC(C)(C)N(Cc1ccc2c(c1)OCO2)C(=O)/C=C\S(=O)c1ccccc1 (stereo not drawn) ?
FMDV antiviral: inactive; VACV mCherry inh: 8.9µM; HCMV antiviral: inactive; HCV inhibitor: 11µM; VACV Venus inh: 14µM

What do the screens show for `CN(C)c1c([N+](=O)[O-])ncn1C`?
Sm TGR block: inactive; FMDV antiviral: inactive; HCMV antiviral: inactive; HCV inhibitor: inactive; VACV Venus inh: inactive

How did COc1ccc(NC(=S)Nc2ccccc2)cc1 do in these assays?
Sm TGR block: inactive; FMDV antiviral: inactive; VACV mCherry inh: inactive; HCMV antiviral: inconclusive; HCV inhibitor: inactive; VACV Venus inh: inactive

Results for CCNc1nc(NCC)n2c(SCC(=O)Nc3cccc(Cl)c3)nnc2n1 ?
Sm TGR block: inactive; FMDV antiviral: inactive; VACV mCherry inh: inconclusive; HCV inhibitor: inconclusive; VACV Venus inh: inconclusive

What do the screens show for `COc1ccccc1NC(=S)N=Nc1c(O)[nH]c2ccc(Br)cc12`?
Sm TGR block: inactive; FMDV antiviral: inactive; HCMV antiviral: -66.5; HCV inhibitor: inconclusive

Results for CC1(C)CC(=O)C2=C(C1)OC(N)=C(C#N)C2C#Cc1ccccc1 (stereo not drawn) ?
Sm TGR block: 1.6µM; FMDV antiviral: inconclusive; VACV mCherry inh: inactive; HCMV antiviral: inactive; HCV inhibitor: inactive; VACV Venus inh: inactive

Results for Cn1c(=O)c2c(-c3ccccc3)n(CCCN3CCOCC3)cc2n(C)c1=O ?
Sm TGR block: inactive; FMDV antiviral: inactive; HCMV antiviral: inactive; HCV inhibitor: inactive; VACV Venus inh: inactive

How did Cc1sc2ncnc(NCc3ccccc3)c2c1C do in these assays?
Sm TGR block: inactive; FMDV antiviral: 28µM; HCMV antiviral: inconclusive; HCV inhibitor: 5.6µM; VACV Venus inh: inconclusive

How did Cc1oc(-c2ccc(Cl)cc2)nc1CS(=O)CC(=O)NC1CCCCC1 (stereo not drawn) do in these assays?
Sm TGR block: 11µM; FMDV antiviral: inactive; HCMV antiviral: inactive; HCV inhibitor: inactive

What do the screens show for `Cc1ccc(C(=O)c2oc3ccccc3c2NC(=O)c2cc(-c3ccccc3O)n[nH]2)cc1`?
Sm TGR block: inactive; FMDV antiviral: inactive; VACV mCherry inh: inactive; HCMV antiviral: -63; HCV inhibitor: inactive; VACV Venus inh: inactive

How did O=c1[nH]c(CSc2ncc(C(F)(F)F)cc2Cl)nc2cc(C(F)(F)F)ccc12 do in these assays?
Sm TGR block: inactive; FMDV antiviral: inactive; VACV mCherry inh: inactive; HCMV antiviral: inactive; HCV inhibitor: inactive; VACV Venus inh: inactive

Results for c1cc2c(cc1-c1[nH]ncc1CN1CC3C[C@@H]4CC1C[C@H](C3)C4)OCO2 ?
Sm TGR block: inactive; FMDV antiviral: inactive; VACV mCherry inh: inactive; HCMV antiviral: -69.4; HCV inhibitor: inactive; VACV Venus inh: inactive

Results for O=C(c1cnn2cccnc12)N1CCN(Cc2ccc3c(c2)OCO3)CC1 ?
Sm TGR block: inactive; VACV mCherry inh: inactive; HCMV antiviral: inactive; HCV inhibitor: inconclusive; VACV Venus inh: inactive

How did O=C(NCCCNc1ccc([N+](=O)[O-])cc1)C(F)(F)F do in these assays?
Sm TGR block: inactive; FMDV antiviral: inactive; VACV mCherry inh: inactive; HCMV antiviral: inactive; HCV inhibitor: inactive; VACV Venus inh: inactive

How did COc1cc(C2c3cc4c(cc3OC(Nc3ccc(C(=O)O)cc3)C2C)OCO4)cc(OC)c1OC (stereo not drawn) do in these assays?
FMDV antiviral: inactive; VACV mCherry inh: inconclusive; HCMV antiviral: -60.1; HCV inhibitor: inactive; VACV Venus inh: inconclusive

What do the screens show for `Cc1ccc(C2=N/C(=C\c3cccs3)C(=O)N2Nc2ccccc2)cc1`?
Sm TGR block: inactive; FMDV antiviral: inactive; HCMV antiviral: inactive; HCV inhibitor: inconclusive; VACV Venus inh: inactive

How did COc1ccc(CCNC(=O)c2cc(-c3ccccc3)c(N3CCOCC3)s2)c(OC)c1OC do in these assays?
Sm TGR block: inactive; FMDV antiviral: inactive; HCMV antiviral: inactive; HCV inhibitor: 10µM

How did CN(Cc1cnc2nc(N)nc(N)c2n1)c1ccc(C(=O)NC(CCC(=O)O)C(=O)O)cc1C(F)(F)F (stereo not drawn) do in these assays?
FMDV antiviral: inactive; VACV mCherry inh: 0.32µM; HCMV antiviral: -97; HCV inhibitor: inconclusive; VACV Venus inh: 1.1µM

How did Cc1ccc(C)n1-c1ccc(C(=O)NCc2ccncc2)cc1 do in these assays?
Sm TGR block: 22µM; FMDV antiviral: inactive; HCMV antiviral: inconclusive; HCV inhibitor: inactive

Source: PubChem BioAssay (National Center for Advancing Translational Sciences (NCATS))
